# Test results from PubChem BioAssay (NCI).
# This is part of a sample that, as a whole, favours compounds with a hit. Of some 83,000 tested, about 20% had one in any assay.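 For each line, cells grew in 96-well plates with the test compound present at a single concentration for 48 hours.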 A number with no mark means an inactive call. The source made the active and inactive calls. The calls were made as follows: active = growth percent below 10; inactive = the rest.
# What was measured:
# Assay in all cases: NCI-60 one-dose screen, 48 h (100 = growth as untreated, 0 = no growth, -100 = all killed)
# Details in all cases: 10 µM unless noted
# [1] = test system: NCI-H23 lung
# [2] = test system: NCI-H226 lung
# [3] = test system: NCI-H322M lung
# [4] = test system: HOP-62 NSCLC
# [5] = test system: NCI-H460 lung
# [6] = test system: HOP-92 NSCLC
# [7] = test system: NCI-H522 lung
# [8] = test system: A549/ATCC NSCLC
# [9] = test system: 786-0 renal
# [10] = test system: COLO 205 colon
# [11] = test system: DU-145 prostate
# [12] = test system: K-562 leukemia
# [13] = test system: MALME-3M melanoma
# [14] = test system: MDA-MB-231 breast
# [15] = test system: RXF 393 renal
# [16] = test system: SF-268 CNS
# [17] = test system: SF-295 CNS
# [18] = test system: SF-539 CNS
# [19] = test system: UACC-257 melanoma
# [20] = test system: M14 melanoma
Compound,growth [1],growth [2],growth [3],growth [4],growth [5],growth [6],growth [7],growth [8],growth [9],growth [10],growth [11],growth [12],growth [13],growth [14],growth [15],growth [16],growth [17],growth [18],growth [19],growth [20]
O=C(OCc1ccc2c(Cl)cc(Cl)c(O)c2n1)n1cncn1,44.5%,59.1%,50.4%,27.5%,19.9%,49.4%,51.4%,22.1%,45.7%,96.5%,38.7%,18.2%,33%,59.6%,45.9%,24.1%,20%,15.7%,41.2%,20.4%
CCOC(=O)c1[nH]c(=O)c2c(C)nc(-c3ccccc3)cc2c1O,105%,93%,118%,124%,102%,78.5%,92.7%,101%,112%,117%,112%,110%,136%,78.8%,112%,106%,110%,106%,106%,104%
N#Cc1c(-c2ccc(Cl)cc2)nc(NN=Cc2cccc(O)c2)nc1N1CCOCC1,100%,92.9%,86.3%,87.8%,77.9%,63.3%,74.8%,72.7%,64.3%,85.7%,63.4%,45.1%,104%,95.9%,24.1%,81.9%,97.1%,67.8%,86.5%,66.6%
Cc1ccccc1Cn1cnc2ccc(-c3cc(NC(=O)c4ccc(NC5CCN(C)CC5)cc4)n[nH]3)cc21,75%,68%,83.5%,72.3%,91.9%,92.4%,57.2%,84.5%,85%,70.8%,90.8%,15.8%,31.6%,61.3%,4.62% (active),69.2%,89.9%,27.4%,81%,82.9%
CC(C)CCC[C@@H](C)[C@H]1CC[C@H]2[C@@H]3CC=C4C[C@@H](C(C(=O)O)C(=O)O)CC[C@]4(C)[C@H]3CC[C@]12C,-48% (active),-62.9% (active),-0.312% (active),-54.8% (active),-71.5% (active),8.17% (active),-28.7% (active),-51.7% (active),-58.6% (active),-91.1% (active),-83.5% (active),-48.3% (active),-43% (active),-28.2% (active),-49.8% (active),-24.6% (active),-61.2% (active),-27.3% (active),-49.8% (active),-72.9% (active)
CCN(CC)CCNC(=O)c1cn2ncnc(Oc3ccc(NC(=O)Nc4ccc(Cl)c(C(F)(F)F)c4)c(F)c3)c2c1C,-37.4% (active),73.9%,34.4%,36.5%,-67% (active),22.1%,-52.3% (active),4.56% (active),-86.1% (active),-59.5% (active),8.01% (active),-23% (active),-89.7% (active),-82.5% (active),-44.9% (active),43.1%,-52.8% (active),-79.8% (active),-57.4% (active),-83.2% (active)
CCCCCOc1ccc(C(=O)/C(Br)=C/C(=O)O)cc1,91.9%,106%,104%,214%,103%,99.2%,89.2%,104%,98.8%,105%,106%,60.1%,130%,109%,95.2%,97.5%,112%,100%,106%,56.8%
COc1ccc(-c2nc(SCC(C)C)nc(N/N=C\c3ccc(F)cc3)c2C#N)cc1,97.4%,81.4%,67.7%,109%,25.7%,89.9%,107%,69.9%,83%,94.8%,94.3%,94%,81%,93.1%,111%,86.6%,75.8%,91.6%,102%,92.7%
Fc1cccc(CNc2c3ccccc3nc3ccccc23)c1F,60.6%,72.9%,63.4%,72.7%,48%,2.67% (active),53.8%,56.7%,65.4%,40.9%,76.7%,43.4%,94.1%,58.2%,59.5%,83.4%,53.7%,55.5%,92.9%,70.6%
CCCCCCCCn1ccc2cc(NC(=O)Cn3cc(CN4CCCCC4)nn3)ccc21,75%,79.4%,17.6%,58.6%,-50.6% (active),38.1%,10.3%,25.2%,-68.5% (active),-80% (active),52.2%,-13.5% (active),-88.3% (active),-37.1% (active),-72% (active),21.3%,-66.5% (active),-42.3% (active),-49.5% (active),-79.8% (active)
O=C(Nc1nc2ccc(F)cc2s1)c1cccnc1Nc1ccc(Cl)cc1,9.97% (active),44.1%,30.9%,75.6%,9.26% (active),0.414% (active),21.1%,31%,56.2%,49.8%,44.3%,5.7% (active),3.74% (active),50.7%,59.8%,37.2%,17.4%,50.3%,43%,53.8%
COc1cc(NC(C)CCCNC(C)C)c2ncccc2c1OC (stereo not given),89.5%,95%,99.7%,98.3%,98.6%,74.6%,69.6%,102%,86.8%,90.6%,113%,104%,105%,89%,95%,105%,99.9%,85.6%,107%,97%
C#CCOc1ccc2ncnc(Nc3cccc(NC(=O)C=C)c3)c2c1,80.7%,76.2%,61.1%,63.6%,65.1%,66.1%,50.3%,56.4%,56.4%,87.5%,54%,70.6%,73.9%,58.1%,6.44% (active),55.9%,91.6%,59.2%,69.5%,62.8%
O=C1/C(=C\c2cn(-c3ccccc3)nc2-c2ccc(-c3cccs3)cc2)CCc2ccccc21,71.4%,74.4%,98.5%,75.5%,47.1%,78.7%,24.7%,60.4%,73.2%,74.6%,85.8%,17.6%,65.4%,67.5%,58.1%,70.5%,54.8%,72%,83.3%,39.1%
COc1ccc(C2c3sc4c(F)cccc4c3Oc3nc[nH]c(=O)c32)cc1 (stereo not given),78.4%,66.6%,68.6%,79.5%,82.7%,59.4%,80.1%,88.8%,91.8%,108%,98.2%,72.2%,94.4%,72.7%,72.3%,82%,88%,77.4%,105%,91.4%
O=C(NNC(=O)c1ccc(-n2cc(-c3ccccc3)nn2)cc1)Nc1ccccc1,97.6%,99.6%,108%,94.8%,109%,98.8%,108%,102%,104%,111%,106%,105%,113%,108%,103%,90.2%,101%,96%,103%,97.6%
